From PubChem BioAssay (Tox21)
Results filed as inconclusive are left out. Entries that show only a call come without a potency. Calls of active or inactive are those of the source. The call rests on the fitted dose curve.

Each compound was assayed against 5-hydroxytryptamine receptor 2A (Homo sapiens) (UniProt P28223) (assay: 5-hydroxytryptamine receptor 2A (HTR2A) small molecule antagonists, cell-based qHTS assay (AID 1963586; further: nearly all actives have a fitted effect of over 45% in size)). Conditions: HTR2A-CHO cells, DOI-induced calcium flux, fluorescence; series mostly up to 61.5 µM.
Excerpt: National Center for Advancing Translational Sciences [NCATS]
Division of Preclinical Innovation [DPI]
U.S. Environmental Protection Agency [EPA]
National Institutes of Environmental Health Sciences [NIEHS]
National Toxicology Program [NTP]
U.S. Food and Drug Administration [FDA]
The HTR2A receptor is a subtype of the 5-HT2 receptor that belongs to the serotonin receptor family and is a G protein-coupled receptor (GPCR). The HTR2A-CHO cell line stably expressing human 5-hydroxytryptamine receptor 2A (HTR2A) can be used for screening antagonists of interactions between 5-HT2 and its ligands. The HTR2A-CHO calcium flux assay is a homogeneous fluorescence-based assay for detecting the intracellular calcium level using FDSS kinetic plate reader system.
Tox21 Assay Protocol Summary:
HTR2A-CHO cells were dispensed at 2000 cells/3uL/well in 1536-well black-clear bottom plates using a Multidrop Dispenser. After the assay plates were incubated at a 37 C/5% CO2 incubator for 18 h, 3 uL of Dye Loading Buffer was transferred to the assay plate by a Flying Reagent Dispenser. The assay plates were incubated at 37 C for 1h. For antagonist mode, 23 nL of compounds dissolved in DMSO, positive controls or DMSO only was transferred to the assay plate by a pin tool. After 5 min incubation at room temperature, 1.5 uL of 4-Iodo-2,5-dimethoxy-alpha-methylbenzeneethanamine hydrochloride (DOI) at 4nM was added to each well. The fluorescence intensity in the plates was measured using FDSS 7000EX kinetic plate reader for 3 min at 1 sec intervals.
Potency means the concentration at half of the fitted maximal effect.

Sequence of 5-hydroxytryptamine receptor 2A (Homo sapiens) (P28223 whole entry, looked up): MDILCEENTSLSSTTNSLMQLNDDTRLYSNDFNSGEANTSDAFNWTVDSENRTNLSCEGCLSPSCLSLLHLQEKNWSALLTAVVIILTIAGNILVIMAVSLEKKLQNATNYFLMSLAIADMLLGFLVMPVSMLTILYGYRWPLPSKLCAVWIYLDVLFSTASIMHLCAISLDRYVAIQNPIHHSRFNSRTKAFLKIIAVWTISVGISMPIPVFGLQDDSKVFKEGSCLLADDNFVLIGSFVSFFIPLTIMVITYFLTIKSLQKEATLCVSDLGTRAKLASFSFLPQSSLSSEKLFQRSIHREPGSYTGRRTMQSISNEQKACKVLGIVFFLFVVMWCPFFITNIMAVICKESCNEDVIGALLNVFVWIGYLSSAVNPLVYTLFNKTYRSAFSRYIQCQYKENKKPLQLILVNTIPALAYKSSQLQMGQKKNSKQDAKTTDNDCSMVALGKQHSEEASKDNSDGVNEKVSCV

| SMILES | Potency |
| --- | --- |
| O=C1CCN(c2ccccc2)N1 | inactive |
| CC(C)OC(=O)C(O)(CC(=O)O)CC(=O)O | inactive |
| COc1ccc2nc(N)sc2c1 | inactive |
| C[CH2][Ge]([Cl])([CH2]C)[CH2]C | inactive |
| COC(c1ccccc1)(c1ccccc1)[C@H](Oc1nc(C)cc(C)n1)C(=O)O | inactive |
| CC(=O)OCC(=O)Nc1cc(C#N)cc(NC(=O)COC(C)=O)c1Cl | inactive |
| NCC1(Cc2noc(=O)[nH]2)CCCCC1 | inactive |
| CC1(C)[C@@H]2CC[C@]3(C2)[C@@H]1C(=O)CCC3(C)C | inactive |
| c1ccc2c(c1)CCc1ccccc1N2 | inactive |
| CC(C)(C)OC(=O)c1cccc(N)c1 | inactive |
| C=C(C)C(=O)OCCCCCCCC(C)C | inactive |
| N#C[C@@H]1C[C@@H]2C[C@@H]2N1C(=O)[C@@H](N)C12CC3CC(CC(O)(C3)C1)C2 | inactive |
| O=C(c1ccc2c(c1)C(=O)OC2=O)c1ccc2c(c1)C(=O)OC2=O | inactive |
| CC(=O)OC[C@H]1O[C@@H](OC(C)=O)[C@H](OC(C)=O)[C@@H]1OC(C)=O | inactive |
| O=C1OC(=O)c2c(Cl)c(Cl)c(Cl)c(Cl)c21 | inactive |
| CCN1CCCC(OC(=O)C(c2ccccc2)c2ccccc2)C1 (stereo not given) | 163 nM (active) |
| COc1ccc2cc(C=O)ccc2c1 | inactive |
| C/C=C/C(=O)CCCC | inactive |
| CCCCC(CC)COC(C)=O (stereo not given) | inactive |
| NS(=O)(=O)c1cc2c(cc1C(F)(F)F)NC(Cc1ccccc1)NS2(=O)=O (stereo not given) | inactive |

| SMILES | Potency |
| --- | --- |
| OC[C@H]1O[C@@H](O[C@H]2[C@H](O)[C@@H](O)[C@H](O)O[C@@H]2CO)[C@H](O)[C@@H](O)[C@H]1O | inactive |
| N#Cc1ccc(C2CCCc3cncn32)cc1 (stereo not given) | inactive |
| NS(=O)(=O)c1ccc(N2CCCCS2(=O)=O)cc1 | inactive |
| COc1cc(C)c(Cc2cnc(N)nc2N)cc1OC | inactive |
| N=c1nc(N2CCCCC2)cc(N)n1O | inactive |
| COc1ccc(Cl)cc1C | inactive |
| CCCCCCCC/C=C\CCCCCCCC(N)=O | inactive |
| Nc1cc(S(=O)(=O)O)ccc1S(=O)(=O)O | inactive |
| O=C(O)CCC(=O)Nc1ccc(S(=O)(=O)Nc2nccs2)cc1 | inactive |
| c1cnccn1 | inactive |
| CCC(CO)(CO)CO | inactive |
| Cc1ccc(N=Nc2c(O)ccc3ccccc23)c(C)c1 | inactive |
| CCN(C=O)CC | inactive |
| CCc1ccc(C)nc1 | inactive |
| C[C@]12CC[C@H]3[C@@H](CCC4=CC(=O)CC[C@@]43C)[C@@H]1CC[C@@H]2C(=O)CO | inactive |
| Cc1cncc(C)c1 | inactive |
| NC(=O)C1CO1 (stereo not given) | inactive |
| CC(=O)CC/C=C(\C)CC/C=C(\C)CC/C=C(\C)CCC=C(C)C | inactive |
| Cc1ccc(C)o1 | inactive |
| CCCCCOC(C)=O | inactive |
